Consider one sequence from PMC7862700, “An all-to-all approach to the identification of sequence-specific readers for epigenetic DNA modifications on cytosine”.

Common to all, as to test: DAPPL (digital affinity profiling via proximity ligation, sequencing); 10 mM Tris-HCl pH 7.5, 50 mM NaCl, 1 mM DTT, 4% glycerol, room temperature, 30 min; GST-TFs on glutathione beads, 16-mer random dsDNA library, 0.1% formaldehyde crosslink after washing; high values mean tight binding
One test has as its target T1, FLI1 (Homo sapiens, UniProt Q01543 1-452).
T1 sequence: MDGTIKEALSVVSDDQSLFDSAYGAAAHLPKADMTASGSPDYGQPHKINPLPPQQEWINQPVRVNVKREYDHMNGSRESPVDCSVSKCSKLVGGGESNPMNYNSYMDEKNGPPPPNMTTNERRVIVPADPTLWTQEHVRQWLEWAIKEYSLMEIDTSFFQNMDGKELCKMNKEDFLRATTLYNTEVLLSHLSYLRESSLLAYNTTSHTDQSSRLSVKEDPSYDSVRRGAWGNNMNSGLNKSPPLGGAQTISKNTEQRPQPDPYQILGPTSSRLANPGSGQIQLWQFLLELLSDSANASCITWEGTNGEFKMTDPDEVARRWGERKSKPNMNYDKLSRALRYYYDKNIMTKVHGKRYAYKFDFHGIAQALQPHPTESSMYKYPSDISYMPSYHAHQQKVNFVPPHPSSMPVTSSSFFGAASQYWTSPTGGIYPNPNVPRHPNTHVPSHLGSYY
Conditions: protein: recombinant; tags: N-terminal GST; dsDNA, one strand shown. The essentials: (§1)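 Beads coated with glutathione captured GST-fused human transcription factors that had been expressed in yeast, and the factors were then given DNA barcodes and pooled with a tag-only sample. The pools were incubated with 200 nmole of a random double-stranded 16-mer DNA library in Tris/NaCl/DTT/glycerol buffer for 30 min at room temperature, washed, crosslinked with 0.1% formaldehyde and proximity-ligated with BsaI/T4 ligase at 37 °C for 1 h. PCR amplification and Illumina NextSeq500 sequencing came last. Binding signal is each hexamer's read frequency for a factor divided by its frequency for the tag-only sample.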

Another test concerns the target T2, ELK1 (Homo sapiens, UniProt P19419 1-428).
T2 sequence: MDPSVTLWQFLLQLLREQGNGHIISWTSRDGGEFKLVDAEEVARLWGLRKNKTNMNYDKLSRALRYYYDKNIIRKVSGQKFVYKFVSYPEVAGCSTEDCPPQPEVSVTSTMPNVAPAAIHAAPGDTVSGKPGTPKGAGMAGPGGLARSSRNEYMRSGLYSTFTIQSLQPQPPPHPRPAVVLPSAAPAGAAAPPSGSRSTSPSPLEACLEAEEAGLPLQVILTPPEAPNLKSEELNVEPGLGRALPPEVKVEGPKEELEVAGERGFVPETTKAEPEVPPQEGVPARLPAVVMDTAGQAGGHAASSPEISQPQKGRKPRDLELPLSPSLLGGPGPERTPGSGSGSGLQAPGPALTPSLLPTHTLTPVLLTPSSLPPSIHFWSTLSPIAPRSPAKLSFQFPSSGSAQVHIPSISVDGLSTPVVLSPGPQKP
Conditions: protein: recombinant; tags: N-terminal GST; dsDNA, one strand shown. The essentials:
as §1

A further test has as its target T3, GABPA (Homo sapiens, UniProt Q06546 1-454).
T3 sequence: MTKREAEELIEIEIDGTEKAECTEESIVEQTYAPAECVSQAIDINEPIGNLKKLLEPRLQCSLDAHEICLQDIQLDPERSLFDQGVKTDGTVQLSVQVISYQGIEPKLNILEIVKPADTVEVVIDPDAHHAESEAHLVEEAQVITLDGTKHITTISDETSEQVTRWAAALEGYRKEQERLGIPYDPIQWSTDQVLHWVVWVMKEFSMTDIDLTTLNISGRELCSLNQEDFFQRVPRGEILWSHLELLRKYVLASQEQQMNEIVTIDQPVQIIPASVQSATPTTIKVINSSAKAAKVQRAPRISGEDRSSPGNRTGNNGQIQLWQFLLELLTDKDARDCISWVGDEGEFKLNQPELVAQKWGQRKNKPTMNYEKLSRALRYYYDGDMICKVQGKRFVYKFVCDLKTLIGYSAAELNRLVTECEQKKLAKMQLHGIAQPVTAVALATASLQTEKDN
Conditions: protein: recombinant; tags: N-terminal GST; dsDNA, one strand shown. An outline of the steps:
as §1

In another test the target is T4, ERG (Homo sapiens, UniProt P11308 1-479).
T4 sequence: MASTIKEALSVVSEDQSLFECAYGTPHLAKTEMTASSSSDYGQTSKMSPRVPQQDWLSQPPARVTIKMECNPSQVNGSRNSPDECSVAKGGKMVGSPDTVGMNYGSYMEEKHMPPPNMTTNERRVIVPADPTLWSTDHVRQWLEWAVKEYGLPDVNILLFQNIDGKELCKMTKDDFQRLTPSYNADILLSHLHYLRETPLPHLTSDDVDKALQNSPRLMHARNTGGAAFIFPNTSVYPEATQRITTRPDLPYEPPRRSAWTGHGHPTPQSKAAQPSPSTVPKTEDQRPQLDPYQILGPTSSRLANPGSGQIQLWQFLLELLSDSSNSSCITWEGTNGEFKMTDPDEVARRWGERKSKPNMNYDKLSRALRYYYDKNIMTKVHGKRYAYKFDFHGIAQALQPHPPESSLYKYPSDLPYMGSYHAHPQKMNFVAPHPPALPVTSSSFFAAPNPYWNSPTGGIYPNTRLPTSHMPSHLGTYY
As to conditions: protein: recombinant; tags: N-terminal GST; dsDNA, one strand shown. The essentials: as §1

The target in the next test is ELF1 (Homo sapiens, UniProt P32519 1-619). As to conditions: protein: recombinant; tags: N-terminal GST; dsDNA, one strand shown. An outline of the steps:
as §1

The target of a further test is T5, EHF (Homo sapiens, UniProt Q9NZC4 1-300).
T5 sequence: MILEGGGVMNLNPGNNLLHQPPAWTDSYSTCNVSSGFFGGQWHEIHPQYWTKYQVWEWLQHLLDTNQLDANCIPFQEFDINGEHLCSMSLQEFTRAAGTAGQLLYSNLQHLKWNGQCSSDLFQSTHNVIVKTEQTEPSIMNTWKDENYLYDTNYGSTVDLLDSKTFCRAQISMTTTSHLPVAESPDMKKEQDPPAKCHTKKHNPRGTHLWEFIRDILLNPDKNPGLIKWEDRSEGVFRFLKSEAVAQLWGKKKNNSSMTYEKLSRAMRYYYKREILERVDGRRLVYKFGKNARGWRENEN
Conditions: protein: recombinant; tags: N-terminal GST; dsDNA, one strand shown. An outline of the steps: as §1

Another test addresses SPI1 (Homo sapiens, UniProt P17947 1-270). As to conditions: protein: recombinant; tags: N-terminal GST; dsDNA, one strand shown. The essentials:
as §1

The target in the next test is SPIB (Homo sapiens, UniProt Q01892 1-262). As to conditions: protein: recombinant; tags: N-terminal GST; dsDNA, one strand shown. An outline of the steps: as §1
SPIB, sequence (Q01892 whole entry): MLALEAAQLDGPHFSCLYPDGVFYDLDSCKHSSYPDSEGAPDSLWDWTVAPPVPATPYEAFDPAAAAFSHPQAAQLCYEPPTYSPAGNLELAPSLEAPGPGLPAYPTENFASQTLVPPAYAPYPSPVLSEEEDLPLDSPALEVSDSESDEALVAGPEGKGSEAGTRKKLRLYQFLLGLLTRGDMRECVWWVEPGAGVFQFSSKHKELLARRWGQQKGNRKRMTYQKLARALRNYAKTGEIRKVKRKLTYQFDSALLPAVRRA
The next test concerns the target T6, ELK3 (Homo sapiens, UniProt P41970 1-407).
T6 sequence: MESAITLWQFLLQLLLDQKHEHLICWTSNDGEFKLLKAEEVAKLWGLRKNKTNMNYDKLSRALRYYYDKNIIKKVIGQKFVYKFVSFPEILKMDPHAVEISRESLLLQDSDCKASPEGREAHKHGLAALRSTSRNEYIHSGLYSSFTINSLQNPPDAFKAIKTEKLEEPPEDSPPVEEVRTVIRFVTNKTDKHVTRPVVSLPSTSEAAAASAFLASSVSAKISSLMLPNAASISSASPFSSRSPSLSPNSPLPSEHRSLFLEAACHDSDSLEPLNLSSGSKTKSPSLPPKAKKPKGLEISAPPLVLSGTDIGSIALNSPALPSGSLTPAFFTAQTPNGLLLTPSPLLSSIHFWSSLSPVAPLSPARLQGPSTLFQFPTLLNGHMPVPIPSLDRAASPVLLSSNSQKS
Conditions: protein: recombinant; tags: N-terminal GST; dsDNA, one strand shown. The essentials:
as §1

For the next test, the target named is T7, FEV (Homo sapiens, UniProt Q99581 1-238).
T7 sequence: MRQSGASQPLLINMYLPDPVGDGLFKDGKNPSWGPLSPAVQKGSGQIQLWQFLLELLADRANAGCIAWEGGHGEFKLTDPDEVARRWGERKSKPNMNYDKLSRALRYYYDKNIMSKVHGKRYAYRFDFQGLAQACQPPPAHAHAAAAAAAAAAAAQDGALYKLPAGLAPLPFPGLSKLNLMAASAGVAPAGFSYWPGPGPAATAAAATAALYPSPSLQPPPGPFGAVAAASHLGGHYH
As to conditions: protein: recombinant; tags: N-terminal GST; dsDNA, one strand shown. An outline of the steps: as §1

The target in another test is ETV5 (Homo sapiens, UniProt P41161 1-510). As to conditions: protein: recombinant; tags: N-terminal GST; dsDNA, one strand shown. An outline of the steps:
as §1

The target of another test is HSF1 (Homo sapiens, UniProt Q00613 1-529). Conditions: protein: recombinant; tags: N-terminal GST; chain copies: 3; dsDNA, one strand shown. The essentials:
as §1

The target of a further test is T8, SPIC (Homo sapiens, UniProt Q8N5J4 1-248).
T8 sequence: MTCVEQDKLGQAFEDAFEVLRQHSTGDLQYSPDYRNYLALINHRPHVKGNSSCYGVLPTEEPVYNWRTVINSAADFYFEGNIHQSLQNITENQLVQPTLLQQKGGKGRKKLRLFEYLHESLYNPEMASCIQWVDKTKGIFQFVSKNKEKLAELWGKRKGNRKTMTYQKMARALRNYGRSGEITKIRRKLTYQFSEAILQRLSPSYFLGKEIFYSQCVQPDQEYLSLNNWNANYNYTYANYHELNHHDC
As to conditions: protein: recombinant; tags: N-terminal GST; dsDNA, one strand shown. The essentials: as §1

A further test deals with ELF4 (Homo sapiens, UniProt Q99607 1-663). As to conditions: protein: recombinant; tags: N-terminal GST; dsDNA, one strand shown. An outline of the steps: as §1
ELF4, sequence (Q99607 whole entry): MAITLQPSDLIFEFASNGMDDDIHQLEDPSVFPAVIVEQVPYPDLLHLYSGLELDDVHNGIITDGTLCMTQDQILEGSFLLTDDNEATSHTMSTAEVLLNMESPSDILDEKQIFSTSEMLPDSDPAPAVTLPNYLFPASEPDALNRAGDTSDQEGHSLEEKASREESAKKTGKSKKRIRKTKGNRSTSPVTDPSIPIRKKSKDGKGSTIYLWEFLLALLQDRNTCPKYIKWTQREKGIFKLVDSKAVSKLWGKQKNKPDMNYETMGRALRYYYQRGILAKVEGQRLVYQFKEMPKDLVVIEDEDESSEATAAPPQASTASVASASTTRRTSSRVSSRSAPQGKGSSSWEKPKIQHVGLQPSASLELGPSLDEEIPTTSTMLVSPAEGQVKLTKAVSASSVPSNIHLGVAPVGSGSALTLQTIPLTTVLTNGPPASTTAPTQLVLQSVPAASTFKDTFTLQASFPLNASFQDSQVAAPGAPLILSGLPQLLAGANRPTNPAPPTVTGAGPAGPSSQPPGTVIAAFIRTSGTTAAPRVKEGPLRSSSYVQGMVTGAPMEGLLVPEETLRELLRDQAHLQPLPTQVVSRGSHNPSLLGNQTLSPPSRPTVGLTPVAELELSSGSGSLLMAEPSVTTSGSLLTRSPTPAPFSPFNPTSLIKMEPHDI
The target of a further test is T9, ELK4 (Homo sapiens, UniProt P28324-2 1-405).
T9 sequence: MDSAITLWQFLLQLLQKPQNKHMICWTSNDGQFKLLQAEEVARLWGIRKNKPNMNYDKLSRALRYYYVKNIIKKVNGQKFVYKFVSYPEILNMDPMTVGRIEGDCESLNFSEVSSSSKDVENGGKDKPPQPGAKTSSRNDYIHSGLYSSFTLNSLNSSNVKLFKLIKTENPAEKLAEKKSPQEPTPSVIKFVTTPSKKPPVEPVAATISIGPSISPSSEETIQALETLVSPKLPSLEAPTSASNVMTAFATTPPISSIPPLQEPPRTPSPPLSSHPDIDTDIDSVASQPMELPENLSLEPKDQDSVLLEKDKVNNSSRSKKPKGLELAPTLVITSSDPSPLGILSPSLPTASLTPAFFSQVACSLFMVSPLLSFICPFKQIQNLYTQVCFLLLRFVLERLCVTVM
As to conditions: protein: recombinant; tags: N-terminal GST; dsDNA, one strand shown. The essentials:
as §1

The target of another test is T10, ETV2 (Homo sapiens, UniProt O00321 1-342).
T10 sequence: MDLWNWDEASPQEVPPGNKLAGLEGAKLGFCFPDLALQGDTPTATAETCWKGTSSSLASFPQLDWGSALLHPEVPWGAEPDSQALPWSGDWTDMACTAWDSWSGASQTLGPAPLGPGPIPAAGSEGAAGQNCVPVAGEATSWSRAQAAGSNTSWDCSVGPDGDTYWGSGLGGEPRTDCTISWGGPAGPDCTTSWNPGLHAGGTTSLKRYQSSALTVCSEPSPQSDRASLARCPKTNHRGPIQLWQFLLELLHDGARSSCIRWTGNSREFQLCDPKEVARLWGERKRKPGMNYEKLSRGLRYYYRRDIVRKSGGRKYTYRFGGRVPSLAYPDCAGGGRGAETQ
Conditions: protein: recombinant; tags: N-terminal GST; dsDNA, one strand shown. The essentials:
as §1

A further test concerns the target T11, ELF3 (Homo sapiens, UniProt P78545 1-371).
T11 sequence: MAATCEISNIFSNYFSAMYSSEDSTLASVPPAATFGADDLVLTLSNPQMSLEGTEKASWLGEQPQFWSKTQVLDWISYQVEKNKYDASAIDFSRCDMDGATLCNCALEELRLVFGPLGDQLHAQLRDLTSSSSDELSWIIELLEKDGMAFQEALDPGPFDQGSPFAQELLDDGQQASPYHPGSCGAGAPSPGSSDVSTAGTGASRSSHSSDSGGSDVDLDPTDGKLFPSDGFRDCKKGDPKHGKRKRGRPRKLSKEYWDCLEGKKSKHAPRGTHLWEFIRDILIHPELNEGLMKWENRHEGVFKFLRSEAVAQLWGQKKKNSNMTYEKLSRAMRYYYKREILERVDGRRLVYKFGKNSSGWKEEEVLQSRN
Conditions: protein: recombinant; tags: N-terminal GST; dsDNA, one strand shown. The essentials: as §1

In a further test the target is CRX (Homo sapiens, UniProt O43186 1-299). As to conditions: protein: recombinant; tags: N-terminal GST; dsDNA, one strand shown. The essentials:
as §1

A further test deals with ETV1 (Homo sapiens, UniProt P50549 1-477). As to conditions: protein: recombinant; tags: N-terminal GST; dsDNA, one strand shown. The essentials: as §1
ETV1, sequence (P50549 whole entry): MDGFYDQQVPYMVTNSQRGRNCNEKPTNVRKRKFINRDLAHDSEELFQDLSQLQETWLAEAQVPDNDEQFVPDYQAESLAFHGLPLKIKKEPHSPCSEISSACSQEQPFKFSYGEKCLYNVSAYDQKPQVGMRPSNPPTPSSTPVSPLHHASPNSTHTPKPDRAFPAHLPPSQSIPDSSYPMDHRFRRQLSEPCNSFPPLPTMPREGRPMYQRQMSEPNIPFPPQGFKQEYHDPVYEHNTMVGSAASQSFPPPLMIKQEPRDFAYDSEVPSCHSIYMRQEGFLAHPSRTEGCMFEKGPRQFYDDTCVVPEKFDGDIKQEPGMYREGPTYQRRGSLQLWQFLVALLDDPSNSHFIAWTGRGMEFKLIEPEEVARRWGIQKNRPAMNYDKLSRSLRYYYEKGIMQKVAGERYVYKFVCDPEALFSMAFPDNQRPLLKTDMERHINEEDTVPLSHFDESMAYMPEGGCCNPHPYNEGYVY

ETV5, sequence (P41161 whole entry): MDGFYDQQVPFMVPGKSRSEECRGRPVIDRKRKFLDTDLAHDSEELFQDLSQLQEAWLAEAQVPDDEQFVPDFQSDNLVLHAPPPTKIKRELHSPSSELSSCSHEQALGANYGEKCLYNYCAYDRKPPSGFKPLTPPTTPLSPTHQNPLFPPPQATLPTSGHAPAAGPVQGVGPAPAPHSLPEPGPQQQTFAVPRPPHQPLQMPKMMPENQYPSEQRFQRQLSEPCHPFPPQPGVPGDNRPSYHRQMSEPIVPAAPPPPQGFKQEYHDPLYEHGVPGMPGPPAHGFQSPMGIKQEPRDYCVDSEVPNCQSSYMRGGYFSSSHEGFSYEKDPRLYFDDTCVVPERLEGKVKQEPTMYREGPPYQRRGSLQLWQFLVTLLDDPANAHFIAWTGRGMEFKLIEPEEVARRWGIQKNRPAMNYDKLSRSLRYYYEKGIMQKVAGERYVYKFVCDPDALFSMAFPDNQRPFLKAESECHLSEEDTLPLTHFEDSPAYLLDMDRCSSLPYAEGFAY
CRX, sequence (O43186 whole entry): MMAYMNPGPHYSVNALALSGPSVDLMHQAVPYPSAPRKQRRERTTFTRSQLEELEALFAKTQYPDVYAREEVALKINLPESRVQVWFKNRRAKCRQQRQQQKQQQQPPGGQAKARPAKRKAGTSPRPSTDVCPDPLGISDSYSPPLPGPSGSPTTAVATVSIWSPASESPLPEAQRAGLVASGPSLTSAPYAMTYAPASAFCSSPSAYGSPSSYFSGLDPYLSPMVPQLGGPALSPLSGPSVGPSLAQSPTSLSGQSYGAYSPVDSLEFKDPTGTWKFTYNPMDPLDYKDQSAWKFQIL
HSF1, sequence (Q00613 whole entry): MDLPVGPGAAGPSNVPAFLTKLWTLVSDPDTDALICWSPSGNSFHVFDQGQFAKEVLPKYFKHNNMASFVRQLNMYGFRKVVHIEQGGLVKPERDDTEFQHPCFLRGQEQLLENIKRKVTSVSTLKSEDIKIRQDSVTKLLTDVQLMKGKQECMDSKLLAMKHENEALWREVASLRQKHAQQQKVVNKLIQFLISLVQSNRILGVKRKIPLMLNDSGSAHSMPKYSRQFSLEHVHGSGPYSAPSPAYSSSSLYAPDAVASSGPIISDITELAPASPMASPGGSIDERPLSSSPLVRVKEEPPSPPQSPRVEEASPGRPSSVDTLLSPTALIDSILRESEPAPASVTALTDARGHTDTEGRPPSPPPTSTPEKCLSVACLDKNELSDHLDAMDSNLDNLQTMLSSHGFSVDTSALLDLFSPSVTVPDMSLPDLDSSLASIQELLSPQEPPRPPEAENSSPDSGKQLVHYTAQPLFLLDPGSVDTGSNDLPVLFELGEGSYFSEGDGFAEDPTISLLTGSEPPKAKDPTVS
ELF1, sequence (P32519 whole entry): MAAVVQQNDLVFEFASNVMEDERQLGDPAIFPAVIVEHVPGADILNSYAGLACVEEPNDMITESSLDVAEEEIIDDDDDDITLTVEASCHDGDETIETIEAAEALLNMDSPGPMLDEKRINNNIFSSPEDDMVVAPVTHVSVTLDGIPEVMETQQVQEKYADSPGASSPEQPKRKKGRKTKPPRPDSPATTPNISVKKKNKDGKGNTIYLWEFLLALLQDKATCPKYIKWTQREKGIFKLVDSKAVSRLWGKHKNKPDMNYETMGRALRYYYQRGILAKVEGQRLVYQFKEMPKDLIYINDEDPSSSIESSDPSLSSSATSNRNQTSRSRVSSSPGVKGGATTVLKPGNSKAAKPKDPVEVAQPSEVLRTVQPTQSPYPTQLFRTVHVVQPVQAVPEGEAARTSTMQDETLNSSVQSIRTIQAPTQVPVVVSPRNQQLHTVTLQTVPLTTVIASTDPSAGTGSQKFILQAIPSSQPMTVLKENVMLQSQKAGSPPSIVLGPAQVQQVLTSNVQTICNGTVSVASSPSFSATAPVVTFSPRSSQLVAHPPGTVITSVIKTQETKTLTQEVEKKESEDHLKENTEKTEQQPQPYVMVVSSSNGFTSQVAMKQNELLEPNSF

With TATAGA, the binding signal with FLI1 is 1.02 fold enrichment (6-mer frequency, TF over GST control); with ELK1, 1.07 fold enrichment (6-mer frequency, TF over GST control); in the test with GABPA, 1.12 fold enrichment (6-mer frequency, TF over GST control); in the test with ERG, 1 fold enrichment (6-mer frequency, TF over GST control); with ELF1 it was 1.13 fold enrichment (6-mer frequency, TF over GST control); in the test with EHF, 1.07 fold enrichment (6-mer frequency, TF over GST control). In addition, the binding signal with SPI1 was 1.13 fold enrichment (6-mer frequency, TF over GST control); with SPIB it was 1.07 fold enrichment (6-mer frequency, TF over GST control); with ELK3, 1.14 fold enrichment (6-mer frequency, TF over GST control); in the test with FEV, 1.04 fold enrichment (6-mer frequency, TF over GST control); in the test with ETV5, 1.08 fold enrichment (6-mer frequency, TF over GST control); with HSF1, 1.52 fold enrichment (6-mer frequency, TF over GST control). For the same sequence, the binding signal in the test with SPIC is 1.04 fold enrichment (6-mer frequency, TF over GST control); with ELF4, 1.09 fold enrichment (6-mer frequency, TF over GST control); with ELK4, 1 fold enrichment (6-mer frequency, TF over GST control); in the test with ETV2, 1.08 fold enrichment (6-mer frequency, TF over GST control); in the test with ELF3, 1.17 fold enrichment (6-mer frequency, TF over GST control); with CRX, 1.45 fold enrichment (6-mer frequency, TF over GST control). Also, in the test with ETV1, the binding signal is 1.13 fold enrichment (6-mer frequency, TF over GST control).
